SW480 rerep: A quantitative high throughput screen for small molecules that induce DNA re-replication in SW480 colon adenocarcinoma cells. SW480 DNA re-replication, Hoechst DNA content imaging, 48 h. Potency, µM (doses to about 46.1 µM), for inactives: top-dose re-replication activation, usual class: activators. hit rate 1.8% among 340,000. AID 624297, 2012; also: % of control where 0% means no effect; nearly all actives have a fitted effect of over 55% in size
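Readout is total intensity of Hoechst-stained nuclei, excited at 405 nm and collected at 500-530 nm. Compound treatment lasted 48 hr at 37 C in 5% CO2 before staining.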
HT1080 IDH1KD tx: qHTS for induction of synthetic lethality in tumor cells producing 2HG: qHTS for the HT-1080-IDH1KD cell line. HT-1080 IDH1 knockdown viability, ATP luminescence, 48 h. Potency, µM (series often up to 46.1 µM), for inactives: at the highest dose activity, negative = toxicity, hits mostly cytotoxic. hit rate 2% among 360,000;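 also: 0% = DMSO wells and -100% = cell-free medium wells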
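% activity derives from luminescence (CellTiter-Glo), normalised to DMSO and no-cell wells. HT-1080-IDH1KD cells, 750/well, had 48 h compound exposure at 37 °C.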
KB-V1 MDR tox: qHTS assay for MDR1-selective chemotherapeutics: Primary screen using the drug-selected MDR subline cells KB-V1; KB-V1 MDR cells viability, CellTiter-Glo, 72 h; Potency, µM (titrated, usually from 46.1 µM), hits mostly cytotoxic; hit rate 3.4% among 400,000; AID 1347076, 2019; also: % is scaled to controls: 0 for no effect and ±100 for the full control effect; nearly all actives have a fitted effect of over 60% in size
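Potencies derive from concentration-effect curves fitted to normalized luminescence (CellTiter-Glo) of KB-V1 cells treated for 72 h at 37 degrees C in phenol-red-free DMEM containing 10% FBS.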
MCF10A rereplic: A quantitative high throughput screen for small molecules that induce DNA re-replication in MCF 10a normal breast cells | MCF 10A DNA re-replication, Hoechst nuclear intensity, 48 h | Potency, µM (doses to about 46.1 µM), for the others: at the highest dose activity, positive = re-replication, usual class: activators | hit rate 2.9% among 350,000; also: % of control where 0% means no effect; nearly all actives have a fitted effect of over 50% in size
HT1080-NT tox: qHTS for induction of synthetic lethality in tumor cells producing 2HG: qHTS for the HT-1080-NT fibrosarcoma cell line. Potency, µM (top dose mostly 46.1 µM), inactives show at the highest dose activity, negative = less viability, hits mostly cytotoxic. HT-1080-NT fibrosarcoma viability, CellTiter-Glo ATP luminescence, 48 h. AID 686970, 2013. hit rate 1.6% among 360,000;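 also: NT is the 2HG producing partner of a matched IDH1 knockdown line; 0% = DMSO-treated cells and -100% = media-only wells without cells; nearly all actives have a fitted effect of over 55% in size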
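Viability of the 2HG-overproducing fibrosarcoma line after 48 hours of compound exposure at 37 degrees C was determined by luminescence with CellTiter-Glo, and concentration-effect curves were then fitted and categorized.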
KB-3-1 cytotox: qHTS assay for MDR1-selective chemotherapeutics: Primary screen using the parental adenocarcinoma cell KB-3-1 | KB-3-1 viability, CellTiter-Glo ATP luminescence, 72 h | Potency, µM (top dose mostly 46.1 µM), most hits filed as cytotoxic | hit rate 1.4% among 400,000; also: % is scaled to controls: 0 for no effect and ±100 for the full control effect; nearly all actives have a fitted effect of over 60% in size
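KB-3-1 parental drug-naive adenocarcinoma cells in DMEM/10% FBS, incubated 72 h at 37 C with pin-transferred compounds across a concentration series. Viability by CellTiter-Glo luminescence; concentration-response curves fitted after normalization.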
An asterisk follows results filed as active; [ ] = remark or other dose. In the library only some 8% were active in any assay of this set; here they are far more common. Calls follow the shape of the dose curve; as a rule, active = well fitted curve in the direction sought with a large enough effect; inconclusive = small, poorly fitted or top-dose-only effect, or another doubt; inactive = no such curve, though single readings can be large; an effect the other way counts as inactive or inconclusive. Potency is read from the fitted curve at half-maximal effect.

Screening COc1ccc(C2C3C=CCC(c4cccc(-c5ccc(C)cc5)c4)C3C(=O)N2Cc2ccccc2)cc1Cl (configuration not stated) returned SW480 rerep -11%, HT1080 IDH1KD tx -1%, KB-V1 MDR tox inactive, MCF10A rereplic 4%, HT1080-NT tox -1% and KB-3-1 cytotox inactive.
For CCOC(=O)Nc1ccc2nc(N3CCCCCC3)sc2c1 the results were SW480 rerep 10µM*, HT1080 IDH1KD tx 8.2µM*, KB-V1 MDR tox inconclusive, MCF10A rereplic 15µM*, HT1080-NT tox inconclusive and KB-3-1 cytotox inactive.
For CCc1nn(CC(=O)NCCCc2ccccc2)c(=O)c2cc3ccccc3n12 the results were KB-V1 MDR tox inactive and KB-3-1 cytotox inactive.
For COc1ccc(CNc2oc(COc3cccc(C)c3)nc2C#N)cc1 the results were KB-V1 MDR tox inconclusive and KB-3-1 cytotox inactive.
For O=C(N/N=C/C=C/c1ccccc1[N+](=O)[O-])c1ccncc1 the results were SW480 rerep 1%, HT1080 IDH1KD tx -13%, KB-V1 MDR tox inconclusive, MCF10A rereplic -3%, HT1080-NT tox -3% and KB-3-1 cytotox inactive.
Screening CO/N=C/C(=N\Nc1ccccc1)C(=O)c1ccccc1 returned SW480 rerep 1%, HT1080 IDH1KD tx -2%, KB-V1 MDR tox inconclusive, MCF10A rereplic -11%, HT1080-NT tox 0% and KB-3-1 cytotox inactive.
`COc1ccc(C(=O)OCc2cc(=O)n3nc(-c4cccs4)sc3n2)cc1` gave KB-V1 MDR tox inactive and KB-3-1 cytotox inactive.
`Cc1cccc(C)c1OCC(=O)OCC(=O)Nc1ccc(Cl)cn1` gave SW480 rerep -3%, HT1080 IDH1KD tx 5%, MCF10A rereplic -16% and HT1080-NT tox -1%.
`CCN(C[C@H]1N[C@@](CC)(C(=O)OC)[C@H]2C(=O)N(Cc3ccccc3)C(=O)[C@@H]12)C(=O)c1ccc(C(C)(C)C)cc1` gave SW480 rerep -8%[9.22 µM], HT1080 IDH1KD tx 21µM*, KB-V1 MDR tox inconclusive, MCF10A rereplic inconclusive, HT1080-NT tox inconclusive and KB-3-1 cytotox inactive.
`O=C(CSc1nnc(COc2ccc(Cl)cc2)o1)Nc1nccs1` gave HT1080 IDH1KD tx -11%, KB-V1 MDR tox inactive, HT1080-NT tox -17% and KB-3-1 cytotox inactive.
Nc1ccc(S(=O)(=O)NC(Cc2ccccc2)C(=O)O)cc1 (configuration not stated) was read as SW480 rerep -1%, HT1080 IDH1KD tx -3%, KB-V1 MDR tox inactive, MCF10A rereplic -14%, HT1080-NT tox 0% and KB-3-1 cytotox inactive.
`S=C(Nc1ccc(Nc2ccccc2)cc1)Nc1ccccn1` gave SW480 rerep inconclusive, HT1080 IDH1KD tx 16µM*, KB-V1 MDR tox inactive, MCF10A rereplic 24%, HT1080-NT tox inconclusive and KB-3-1 cytotox inconclusive.
`C/C(=N\NC(=O)c1cccc(N/N=C(\C)c2cc(O)ccc2O)c1)c1cc(O)ccc1O` gave SW480 rerep inconclusive, HT1080 IDH1KD tx 18µM*, KB-V1 MDR tox inconclusive, MCF10A rereplic 0%, HT1080-NT tox 23µM* and KB-3-1 cytotox inconclusive.
Screening COc1cc(/C=N/n2c(-c3ccc4c(c3)NC(=O)CO4)csc2=Nc2cccc(C)c2)ccc1O returned SW480 rerep inconclusive, HT1080 IDH1KD tx -15%, KB-V1 MDR tox inactive, MCF10A rereplic 23µM*, HT1080-NT tox -9% and KB-3-1 cytotox inactive.
For COc1cc(OC)c(OC)cc1CNC(=O)c1ccc(COc2ccccc2)cc1 the results were SW480 rerep 3%, HT1080 IDH1KD tx -26%, KB-V1 MDR tox 12µM*, MCF10A rereplic 8%, HT1080-NT tox -3% and KB-3-1 cytotox inconclusive.
Screening CN(C)C(=O)c1cccc(-c2cnc3c(NC=O)cc(-c4cccc(C(F)(F)F)c4)cn23)c1 returned HT1080 IDH1KD tx 18µM*, KB-V1 MDR tox inconclusive, HT1080-NT tox 23µM* and KB-3-1 cytotox inactive.
For Cn1cnc([N+](=O)[O-])c1Sc1nc(N)nc2c1ncn2C1OC(CO)C(O)C1O (configuration not stated) the results were SW480 rerep 5.8µM*, HT1080 IDH1KD tx 1.3µM*, KB-V1 MDR tox 1.2µM*, MCF10A rereplic 2.1µM*, HT1080-NT tox 1.3µM* and KB-3-1 cytotox inconclusive.
For CCOC(=O)C1=C(C)N(c2ccccc2)C(=O)/C1=C\c1cccs1 the results were SW480 rerep 3%, HT1080 IDH1KD tx 5%, KB-V1 MDR tox 18µM*, MCF10A rereplic 0%, HT1080-NT tox -1% and KB-3-1 cytotox inactive.
`O=C(O)c1sc2cc(C(F)(F)F)cnc2c1-c1ccccc1` gave SW480 rerep -6%, HT1080 IDH1KD tx -1%, KB-V1 MDR tox inactive, MCF10A rereplic 5%, HT1080-NT tox -5% and KB-3-1 cytotox inactive.
For Cc1ccccc1/C=C/c1cc[n+](C)cc1 the results were SW480 rerep -61%, HT1080 IDH1KD tx -19%, KB-V1 MDR tox inactive, MCF10A rereplic -29%[9.22 µM], HT1080-NT tox -23% and KB-3-1 cytotox inconclusive.
COc1cc(C(=O)N2CCN(Cc3ccccc3C(F)(F)F)CC2)cc(OC)c1OC was read as SW480 rerep 11%, HT1080 IDH1KD tx 13%, KB-V1 MDR tox 15µM*, MCF10A rereplic inconclusive, HT1080-NT tox 9% and KB-3-1 cytotox inactive.
Cc1cc(Br)cn2c(Cc3cccc(Cl)c3)c(-c3ccco3)nc12 was read as HT1080 IDH1KD tx inconclusive, KB-V1 MDR tox inactive, HT1080-NT tox inconclusive and KB-3-1 cytotox inconclusive.
For COc1cc(/C=C2\COC/C(=C\c3cc(OC)c(OC)c(OC)c3)C2=O)cc(OC)c1OC the results were SW480 rerep inconclusive, HT1080 IDH1KD tx 0.52µM*, KB-V1 MDR tox inconclusive, MCF10A rereplic inconclusive, HT1080-NT tox inconclusive and KB-3-1 cytotox inconclusive.
O=C1CC(c2ccccc2)Cc2nc(NCc3ccco3)ncc21 (configuration not stated) was read as SW480 rerep inconclusive, HT1080 IDH1KD tx -12%, KB-V1 MDR tox 16µM*, MCF10A rereplic 14%, HT1080-NT tox -2% and KB-3-1 cytotox inactive.
`Clc1ccc(Oc2cnns2)c(Cl)c1` gave SW480 rerep -1%, HT1080 IDH1KD tx 3%, KB-V1 MDR tox inactive, MCF10A rereplic 5%, HT1080-NT tox 4% and KB-3-1 cytotox inactive.

Bioassay records from PubChem BioAssay.
